{"source": "the supplement of paper PMC11417369", "note": "The full ranking holds about 25,000 sequences; the median of “ln(normalized median fluorescence intensity)” is about 9.7, and the highest 2% start at about 11. This excerpt belongs to a sample that is enriched for the highest values.", "data": [{"system": "PfAP2-HC AP2 domain (GST-tagged)", "test": "gcPBM binding intensity (ln(normalized median fluorescence intensity)); higher = stronger DNA binding", "method_in_brief": "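DNA-binding domains from P. falciparum, fused to GST and produced in E. coli, were put on an Agilent 4 × 180k double-stranded probe array for 1 h in 1× PBS holding 1% milk, 0.2 mg/ml BSA, 0.5% salmon testes DNA and 0.03% Triton X-100. Probes were primer-extended, 36 bp long and drawn from intergenic genomic regions, with negative controls included. After Alexa488 anti-GST antibody detection and a 488 nm scan, binding intensity was set as the highest Masliner-normalised natural-log median intensity across replicate spots of either probe orientation.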", "values": [{"sequence": "CTCATTTTTGTACAGGTGCACTTATCGTTACACTAT", "gcPBM binding intensity (ln)": 9.93}, {"sequence": "AATATGTTTTGTTAGGTTGGTGTTGGTAGAATGTTT [CACACA_negctrl_site1563]", "gcPBM binding intensity (ln)": 9.85}, {"sequence": "TATATATAACTTTATTGTACAAAATATTATGTATTC [XGTACX_site981]", "gcPBM binding intensity (ln)": 9.66}, {"sequence": "ATGTTAAACAAATCTATACACACGTATATGACAAAA [CACACA_site1783]", "gcPBM binding intensity (ln)": 9.71}, {"sequence": "GACACAAAAAAATAATAATAATAATAATAATAAATA [XGTACX_negctrl_site145]", "gcPBM binding intensity (ln)": 9.75}, {"sequence": "TTCTTTTCTTCTACATGTACAAATATTATATATATA [XGTACX_site2996]", "gcPBM binding intensity (ln)": 9.97}, {"sequence": "ATTTTATATACACTTTGTACTTATTTTATTCTTCTT [XGTACX_site4200]", "gcPBM binding intensity (ln)": 9.93}, {"sequence": "CACACGCACGAACACACACACACACGCATATAAATA [CACACA_site6302]", "gcPBM binding intensity (ln)": 10.9}, {"sequence": "CAATATATTTGATTTACACACTTACAATGTATATAA [CACACA_site2994]", "gcPBM binding intensity (ln)": 9.55}, {"sequence": "ATATATATATATATAACACACGCAAAAAAATTAAAT [CACACA_site8395]", "gcPBM binding intensity (ln)": 10.1}, {"sequence": "TTATACACAAAAAAAAAAATATATATATATATATAT [XGTACX_negctrl_site5]", "gcPBM binding intensity (ln)": 9.49}, {"sequence": "TAAACAGACATATAAACACACATATAAACCGACATA [CACACA_site2478]", "gcPBM binding intensity (ln)": 10.3}, {"sequence": "TTATAACTTTTCACAAGTACATATATATATGTATAA [XGTACX_site2306]", "gcPBM binding intensity (ln)": 9.53}, {"sequence": "AAAATTCATAAATACACACACGCACATATATATATA [CACACA_site4227]", "gcPBM binding intensity (ln)": 10.2}, {"sequence": "CTGCGTTTAATATGCGTGCACCTTGGTTTTATATCT [GTGCAC_site9525]", "gcPBM binding intensity (ln)": 9.83}, {"sequence": "CCCTTAATATAAAGCACACATATATATAATATATAT [CACACA_site4439]", "gcPBM binding intensity (ln)": 9.79}, {"sequence": "AAAGGTGTATTTAATACACACGTGTCATTAAAATTG [CACACA_site4508]", "gcPBM binding intensity (ln)": 9.71}, {"sequence": "TATACATAGATATATACACACATATATTTATATACA [CACACA_site6328]", "gcPBM binding intensity (ln)": 9.92}, {"sequence": "TATATACACGCACATACACACAAATAAAAAAACACC [CACACA_site7578]", "gcPBM binding intensity (ln)": 10.2}, {"sequence": "TAAAATATATAAAACTGTACATTTTAAAGGCACAAC [XGTACX_site8342]", "gcPBM binding intensity (ln)": 9.98}, {"sequence": "TTTTTTTTTTATGGTACACACACGCGTATGGTTGCA [CACACA_site1876]", "gcPBM binding intensity (ln)": 10}, {"sequence": "AATGTACCCACACCCACACACAAACAAATATATATA [CACACA_site2751]", "gcPBM binding intensity (ln)": 10.2}, {"sequence": "GGCATACACAGACACACACACACACCCACATATATA [CACACA_site591]", "gcPBM binding intensity (ln)": 11.2}, {"sequence": "TAAATATATATATGGTGTACCATTTTGGGTTAATAT [XGTACX_site2706]", "gcPBM binding intensity (ln)": 9.54}, {"sequence": "ATATTTTTTTCATAGACACACACAATATATCTGTTT [CACACA_site8993]", "gcPBM binding intensity (ln)": 10.1}, {"sequence": "TATATATATATAATTACACACAATGTTCTATATATA [CACACA_site3235]", "gcPBM binding intensity (ln)": 9.8}, {"sequence": "TACAAAATGGGGAACACACACATATATATATATATA [CACACA_site3844]", "gcPBM binding intensity (ln)": 9.99}, {"sequence": "AAAAAAAAAACACGCGCACACACACCCACCCACCCA [CACACA_site8689]", "gcPBM binding intensity (ln)": 10.9}, {"sequence": "ATAAGAAAAGGACACACACACAAAAAAAAAAAAAAA [CACACA_site7351]", "gcPBM binding intensity (ln)": 11.1}, {"sequence": "AAATATAAAAATAGCACACATATATACATATATATA [CACACA_site56]", "gcPBM binding intensity (ln)": 9.88}, {"sequence": "ATAGTATACAGACACACACACACACCCATATATATA [CACACA_site1736]", "gcPBM binding intensity (ln)": 11.7}, {"sequence": "TTTTTTTTTTTTTTTGCACACACATTGAATTATTAT [CACACA_site198]", "gcPBM binding intensity (ln)": 9.96}, {"sequence": "AAAAAAAAAATACATACACACACACCCACCCATATA [CACACA_site9187]", "gcPBM binding intensity (ln)": 10.5}, {"sequence": "TTTTTTAAAGCCTGTTCATCATCCTTACCTATCAAC [GTGCAC_negctrl_site452]", "gcPBM binding intensity (ln)": 9.49}, {"sequence": "ATATTTTTTTATAAATGTACAAAAATAATATTGCAT [XGTACX_site7399]", "gcPBM binding intensity (ln)": 9.48}, {"sequence": "TTAACAAATAAACACACACACACACCCAAAAAAAAA [CACACA_site8068]", "gcPBM binding intensity (ln)": 11.1}, {"sequence": "GTTACACCAACAAACACACACACACCGACACCCAAA [CACACA_site5361]", "gcPBM binding intensity (ln)": 10.6}, {"sequence": "ATATAAATATGTTCTGCACACAAATAAGTGTTTGAA [CACACA_site9291]", "gcPBM binding intensity (ln)": 9.79}, {"sequence": "ATATGTTACAGACACACACACACATAAAAAAACAAA [CACACA_site3248]", "gcPBM binding intensity (ln)": 11.1}, {"sequence": "AAAAAAAAATTAAAAACACACATATAAATAAATATA [CACACA_site6845]", "gcPBM binding intensity (ln)": 9.8}, {"sequence": "ATAGTATAACAGCAATGTACACATATTTGTGTATAT [XGTACX_site7899]", "gcPBM binding intensity (ln)": 10}, {"sequence": "CCAACAAAAATAAGCACACACAAATATACATACATA [CACACA_site3606]", "gcPBM binding intensity (ln)": 11.1}, {"sequence": "CAAAACATTTTATCTACACACATATATAAATAAATA [CACACA_site3220]", "gcPBM binding intensity (ln)": 9.77}, {"sequence": "TTTTATGCATGTGAAGTGCAAAATAAAAAATAAAAT [GTGCAC_site9612]", "gcPBM binding intensity (ln)": 9.56}, {"sequence": "TACATACATACATACACACACACATCTATATTTATA [CACACA_site6171]", "gcPBM binding intensity (ln)": 10.6}, {"sequence": "CACGCATACGGACACACACACACACCGATATATATA [CACACA_site4521]", "gcPBM binding intensity (ln)": 11}, {"sequence": "TTATAAATGAATAAATGTACAAAATATATATATATA [XGTACX_site8829]", "gcPBM binding intensity (ln)": 9.66}, {"sequence": "TTTATATTAATTTGTGTAAATGCATATGATGAGCAT [XGTACX_negctrl_site254]", "gcPBM binding intensity (ln)": 9.41}, {"sequence": "TACCAAAATAGACACACACACAAAATATGTAAATAT [CACACA_site6963]", "gcPBM binding intensity (ln)": 11}, {"sequence": "ATTAGGATATATTAAAGTACTAATATAATACATTTT [XGTACX_site7386]", "gcPBM binding intensity (ln)": 9.55}, {"sequence": "CAAACACCCAAACACACACACACATACATACATACA [CACACA_site8044]", "gcPBM binding intensity (ln)": 10.7}, {"sequence": "AGCACCCACCAACACACACACACACCCACCCACCGA [CACACA_site368]", "gcPBM binding intensity (ln)": 11.2}, {"sequence": "GATGATACGATTATCACACATTTATACTTTCTACAT [CACACA_site5669]", "gcPBM binding intensity (ln)": 9.85}, {"sequence": "CATTATAAGAAACACACACACATATATATATATATA [CACACA_site1051]", "gcPBM binding intensity (ln)": 10.1}, {"sequence": "TTTTTTTTTTTGATTTGTACACAAAAAAAATATATG [XGTACX_site4547]", "gcPBM binding intensity (ln)": 9.42}, {"sequence": "TTGTGGATTTTGTGCGCACACACATGCAAAAAGAAA [CACACA_site1147]", "gcPBM binding intensity (ln)": 10}, {"sequence": "AAATAAATAAAAAACACACACAAATAAATAAATATA [CACACA_site2249]", "gcPBM binding intensity (ln)": 10.7}]}]}
